The panel holds about 83,000 compounds, 20% with a hit somewhere; the sample as a whole holds those more often.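 Single-dose data. Exposure time 48 hours. Values below 10 considered active.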 Active and inactive are the calls of the source.

For this test, the system named is HL-60(TB) leukemia. Briefly: NCI-60 one-dose screen, 48 h (100 = growth as untreated, 0 = no growth, -100 = all killed). The note with it: 10 µM unless noted.
On to `Cn1c(=O)c2[nH]c(CCCc3nc4c([nH]3)c(=O)n(C)c(=O)n4C)nc2n(C)c1=O`, for which the growth is 109% (inactive).

Take `CCCCCCCCCCCC(c1ccccc1)N(C)C` (stereo not given): the growth is 104% (inactive).

With `CCC(C)(C)c1ccc(OCCCCCCN2CCNCC2)cc1`, the growth was -17.4% (active).

`CC1=CC(C)(C)NC(=S)N1c1ccc(S(=O)(=O)O)c2cccc(S(=O)(=O)O)c12`: the growth is 106% (inactive).

In the case of `O=C(/C=C/c1ccccc1)c1cccc2ccccc12`, the growth is 33.7% (inactive).

Regarding `COc1ccc(-c2cc(-c3ccccc3)nc(SCCCCCCC(=O)NO)n2)cc1`, the growth was 8.06% (active).

Consider `CN(C)CCC(=O)c1ccc([N+](=O)[O-])cc1`, for which the growth is 114% (inactive).

In the case of `CN(C)CCC(O)(Cc1ccccc1)c1ccccc1` (stereo not given), the growth was 85% (inactive).

Turning to `CC1(O)CCCCCC1`, the growth was 92.7% (inactive).

Turning to `Cc1nc(-c2ccc(Cl)cc2)ccc1NC(=O)Nc1cccc(C(F)(F)F)c1`, the growth was 79.7% (inactive).

On to `COc1ccc(N(C)c2ncnc3occ(C)c23)cc1`, for which the growth was -34.9% (active).

Regarding `COc1ccc2[nH]c(C(=O)OCc3ccc4c(Br)cc(Br)c(O)c4n3)cc2c1`, the growth was -32.7% (active).

Consider `N[C@@H](CCCCNCC(=O)O)C(=O)O`, for which the growth is 106% (inactive).

As for `O=[N+]([O-])c1ccc(N/N=C(\C(=N/Nc2ccc([N+](=O)[O-])cc2[N+](=O)[O-])c2ccccc2)c2ccccc2)c([N+](=O)[O-])c1`, the growth is 80.5% (inactive).

In the case of `Cc1ccc2nc(-c3c(CCCO)noc3N)[nH]c(=O)c2c1`, the growth was 89.8% (inactive).

For the compound `C#CCOc1cccc(Nc2ncnc3c(NC(=O)CCl)cccc23)c1`, the growth is -59.1% (active).

On to `O=C(CSc1nc2ccc([N+](=O)[O-])cc2[nH]1)Nc1cccc(Cl)c1`, for which the growth is 16.9% (inactive).

Take `COc1cc(NC(=O)COc2cc(C)nc3ccc(OC)cc23)cc(OC)c1`: the growth is 80.3% (inactive).

As for `CCCCCCCCCCCCCCCc1ccc(N)c(OC2OC(CO)C(O)C(O)C2O)c1` (stereo not given), the growth was 23% (inactive).

With `O=C(O)CN1C(=O)CCC1=O`, the growth is 134% (inactive).

Consider `COc1ccc(Cl)cc1Nc1nc(C(F)(F)F)ccc1C(=O)N/N=C/c1cccnc1`, for which the growth was 21.8% (inactive).

Consider `Cc1ccc(/C=C2\CN(C(=O)C(Cl)Cl)C/C(=C\c3ccc(C)cc3)C2=O)cc1`, for which the growth was -21% (active).

Turning to `CCCCCCCCCCCC1=NC(C)(C)CN1CC(C)O` (stereo not given), the growth is -15.1% (active).

`COc1cc(OC)c(Cl)cc1N`: the growth is 131% (inactive).

In the case of `CC(=O)c1ccc2c(ccc3ccccc32)c1`, the growth is 90.6% (inactive).

As to `Cc1cc[n+](CCCCCCCCCC[n+]2ccc(C)cc2)cc1`, the growth is 95.3% (inactive).

As to `c1ccc2c(NCCCN3CCN(CCCNc4c5ccccc5nc5ccccc45)CC3)c3ccccc3nc2c1`, the growth is -23.8% [100 µM] (active).

As to `COc1ccc2[nH]c3nc4cnccc4cc3c2c1`, the growth is 108% (inactive).

In the case of `O/N=C1\CCC2CCCCC2C1` (stereo not given), the growth was 98.8% (inactive).

In the case of `CCN(CC)CCC(CNc1c(C)cnc2cc(Cl)ccc12)c1ccc(Cl)c(Cl)c1` (stereo not given), the growth is 51.5% (inactive).

With `Cc1cc(N2CCOCC2)nc(N(CCNc2ccnc3cc(Cl)ccc23)Cc2cccs2)n1`, the growth was -63.2% (active).

Turning to `O=C1/C(=C/c2cccc(Br)c2)COc2ccc(O)cc21`, the growth is -16.7% (active).

Turning to `NCCNc1nc2ccc(F)cc2c2c(=O)c3cc(F)ccc3sc12`, the growth is 21.2% (inactive).

As to `CC(=O)c1ccc2c(c1)CCN2`, the growth was 106% (inactive).

Take `Cc1cc(C(=O)c2ccccc2)cc(C)c1O`: the growth is 31.3% (inactive).

As to `Cc1ccc(/C=C2\Oc3ccc(O)c(O)c3C2=O)cc1`, the growth is 14.7% (inactive).

For `Cc1cc(NCc2cc(Nc3ccnc4cc(Cl)ccc34)ccc2F)nc(Cl)n1`, the growth is 22.9% (inactive).

Regarding `CO[C@H](C(=O)N[C@@H](CCCCNC(=O)OCc1ccccc1)C(=O)OC(C)(C)C)[C@@H]1Cc2cc3cc(OC4CC(OC5CC(O)C(O)C(C)O5)C(O)C(C)O4)c(C)c(O)c3c(O)c2C(=O)[C@H]1OC1CC(OC2CC(OC3CC(C)(O)C(O)C(C)O3)C(O)C(C)O2)C(O)C(C)O1` (stereo not given in full), the growth is -0.249% (active).

As to `COC(=O)c1[nH]nc(OC)c1C1(C(C#N)c2nc3ccccc3s2)CCCc2ccccc21` (stereo not given), the growth was 79.8% (inactive).

In the case of `CCN1C(=O)N(CC)C2Nn3c(s/c(=C\c4cccc(F)c4)c3=O)=NC21` (stereo not given), the growth is 38.6% (inactive).

For the origin of these results see PubChem BioAssay (NCI).
